Screens as filed in PubChem.
Shown are actives, neighbours in structure and some others; about 1.4% of the full set was active somewhere.
Wee1 stabilizer – inhibitors of human Wee1 degradation; P30291; HeLa Luc-Wee1K328M stability, luciferase luminescence; 100% = proteasome inhibitor MG132 effect; reporter increase, % at 5 µM; actives 1.2% (n = 220,000); AID 1321;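 active means activation above the mean of all tested compounds plus 3 SD, set per screening run, cut at about 8.8% in these data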;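 further: cells exposed to compound for 20 h before luminescence read; 0% = DMSO alone and 100% = MG132 at 30 µM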
Target sequence (P30291 whole entry K328M): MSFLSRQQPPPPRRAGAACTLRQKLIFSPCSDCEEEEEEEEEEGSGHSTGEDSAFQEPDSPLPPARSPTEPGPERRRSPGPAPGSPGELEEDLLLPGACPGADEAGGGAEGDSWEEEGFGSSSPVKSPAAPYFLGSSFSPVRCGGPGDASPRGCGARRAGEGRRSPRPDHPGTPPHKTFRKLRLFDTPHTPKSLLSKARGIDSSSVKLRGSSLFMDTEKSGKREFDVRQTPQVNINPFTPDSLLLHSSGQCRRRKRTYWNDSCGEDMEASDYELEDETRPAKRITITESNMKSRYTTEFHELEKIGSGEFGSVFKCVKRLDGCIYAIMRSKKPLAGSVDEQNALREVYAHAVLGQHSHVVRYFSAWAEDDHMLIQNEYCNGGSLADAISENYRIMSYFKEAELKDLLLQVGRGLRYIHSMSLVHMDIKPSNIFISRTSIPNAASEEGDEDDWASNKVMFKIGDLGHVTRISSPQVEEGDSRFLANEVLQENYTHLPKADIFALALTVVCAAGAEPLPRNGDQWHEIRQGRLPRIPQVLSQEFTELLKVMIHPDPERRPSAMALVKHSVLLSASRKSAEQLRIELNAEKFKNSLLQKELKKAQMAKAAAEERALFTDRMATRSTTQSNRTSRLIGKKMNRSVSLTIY
HSV replic up – increases HSV replication in cells; HSV replication augmentation in cells, fold increase; actives 0.005% (n = 220,000); maximum fold increase; in the data active means maximum fold increase above about 1.5; inconclusive means no clear call, values can overlap the other calls; tested in PC3 cells
L929 necroptosis – L929 zVAD cell death inhibition; AID 1377; viability rescue, % at 10 µM; L929 zVAD necroptosis rescue, ATP luminescence, 24 h; with zVAD 60 µM; actives 0.38% (n = 220,000);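 active means activation, scaled between plate controls, above about 75%, limit read from the data; inactive means activation under that limit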;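 further: 0% = zVAD with DMSO and 100% = DMSO alone without zVAD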
TNF death inh – blocks TNF-alpha induced death of Jurkat FADD-/- cells. Jurkat FADD-/- TNF necroptosis rescue, ATP luminescence, 24 h; 0 = TNF only, 100 = no-TNF cells. activation (protection from cell death), % at 10 µM. actives 0.068% (n = 220,000);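 active means activation, meaning protection from cell death, of at least 50% relative to plate controls; inactive means activation below 50%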;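 further: necroptosis triggered by 40 ng/mL TNF-alpha added together with compound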
V-ATPase pH – regulators of yeast V-ATPase proton transport; response, % at 10 µM; S. cerevisiae, pHLuorin cytosolic pH fluorescence; actives 0.37% (n = 350,000); in the data active means response mostly above about 7.3%, no sharp cut-off; inactive means mostly below about 5.4%; further: actives read high
V-ATPase pH SP – yeast V-ATPase proton transport regulation; S. cerevisiae pHLuorin cytosolic pH; actives 2% (n = 980); shares compounds with V-ATPase pH; response, % at 10 µM; in the data active means response above about 24%;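 further: plate controls were vehicle wells for no effect and positive control wells for full effect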
* hit, by the source's call; i = inactive; ? = inconclusive; . = not tested or not shown.

SMILES	Wee1 stabilizer	HSV replic up	L929 necroptosis	TNF death inh	V-ATPase pH	V-ATPase pH SP
O=[N+]([O-])c1cc(-c2csc(NCCc3nc4cc(Cl)c(N5CCCCC5)cc4n3CCCO)n2)ccc1Cl	.	i	.	.	10.3*	-3.2
Cc1nc(C)c(-c2ccc(SCc3ccccc3C)nn2)s1	.	.	.	.	10.3*	2.0
O=C(CCC(=O)c1ccc(F)cc1)Nc1cc(Cl)cc(Cl)c1	1.2	i	0.4	0.9	-1.3	1.1
O=C(c1ccc([N+](=O)[O-])o1)N1CCN(c2nc3c(F)cc(F)cc3s2)CC1	.	.	.	.	31.0*	40.5*
CN(C)S(=O)(=O)c1ccc(C(=O)/C=C/c2cccnc2)cc1	.	.	.	.	2.5	.
C#CCOCCOCCOCCNc1nc(N2CCN(C(=O)C([C@@H](C)CC)n3cc(C(N)CC(C)C)nn3)CC2)nc(N2CCN(C(=O)[C@H](CCC(=O)O)n3cc(C(N)CC(C)C)nn3)CC2)n1 (stereo partly drawn)	-0.7	i	0.0	0.8	2.7	.
CCOC(CNC(=O)c1nnc(Cc2cc(OC)c(OC)c(OC)c2)o1)OCC	2.5	i	0.5	-0.4	1.2	.
COc1cccc(C2C(C(=O)OCc3ccccc3)=C(C)Nc3ncnn32)c1OC (stereo not drawn)	-1.4	i	-0.3	2.8	8.5*	-2.3
C[C@H](NC(=O)c1ncn2c1C(=O)N[C@@H](C)C2)c1ccccc1	.	.	.	.	-0.1	.
CCn1c(=O)c([N+](=O)[O-])c(NCCN(C)C)c2ccccc21	3.8	i	-1.1	0.9	-2.6	.
O=C(CCc1nnc2ccc(NCc3ccco3)nn12)Nc1ccc(F)cc1F	.	.	.	.	-0.9	.
CCOc1ccc(NC(=O)N2CCCC2C(=O)NCc2ccco2)cc1 (stereo not drawn)	.	.	.	.	-2.0	.
Cc1ccc(C)c(NC(=S)N/N=C/C(C)c2ccccc2)c1 (stereo not drawn)	-0.4	i	0.5	-0.6	15.4*	2.7
CCOC(=O)c1[nH]c2c(c1-c1ccccc1)C(=O)CC(c1ccc(OCC)cc1)C2 (stereo not drawn)	2.5	.	.	-0.8	11.3*	-5.9
O=C(Nc1ccc(F)cc1Cl)c1ccc2c(=O)n3c(nc2c1)CCC3	.	.	.	.	11.0*	0.5
NNC(=O)CNC(=O)c1cccc(Br)c1	2.7	i	0.4	-1.1	25.7*	-5.9
Cn1nc(NC(=O)CC(C)(C)CC(=O)O)c2ccccc21	-3.5	i	-0.6	4.6	-3.4	.
O=C(NCCSCc1ccccc1)c1ccc(F)cc1	2.3	i	0.6	2.7	5.1	.
O=C(c1ccco1)N1CCN(c2ncnc3c2nnn3Cc2ccccc2Cl)CC1	-1.2	i	.	-2.1	10.2*	-0.3
CC(C)c1ccc(N(CC(=O)NC2CCCC2)C(=O)CCC(=O)Nc2ccccn2)cc1	.	.	.	.	15.1*	-1.5
COc1ccc(-c2cn3nc(SCC(=O)NC4CCCCC4)ccc3n2)cc1	.	.	.	.	-6.7	.
COc1ccc(CNCC(O)(c2ccccc2)c2ccc(Cl)cc2)cc1 (stereo not drawn)	-2.9	i	0.3	1.4	11.2*	-2.0
CCNC(=O)COC(=O)/C=C/c1cccs1	4.4	i	1.8	-0.3	1.7	.
COc1cc(CNn2cn[nH]c2=S)cc(Cl)c1OCc1ccc(F)cc1	3.8	i	-0.1	-1.1	4.6	.
Cc1cc(C)n(CC(=O)Nc2ccccc2)n1	1.9	i	0.1	-0.8	10.7*	3.3
SMILES	Wee1 stabilizer	HSV replic up	L929 necroptosis	TNF death inh	V-ATPase pH	V-ATPase pH SP
Cc1ccc(NC(=O)COC(=O)C2=COCCO2)cc1	-1.4	i	0.1	-2.4	-0.7	.
C/C(=N/Oc1nc(C)cc(C)n1)c1ccc(Br)cc1	0.0	i	2.5	1.8	1.4	.
COc1c(O)c(O)c2oc(-c3ccccc3)cc(=O)c2c1OC	-2.6	i	1.0	-1.2	10.6*	2.3
O=C(NCCNC(=O)c1ccc(F)cc1)c1ccc(F)cc1	.	.	.	.	0.4	0.8
C=CCN(C(=O)CNS(=O)(=O)c1ccccc1)C(C(=O)NCCOC)c1ccncc1 (stereo not drawn)	-1.2	i	-0.4	0.3	21.6*	-5.8
COc1ccccc1N1CCN(S(=O)(=O)c2ccc(-n3cnnn3)cc2)CC1	.	.	.	.	2.5	.
CCOc1ccc(NC(=O)/C(C#N)=C/c2cn(CC(=O)O)c3ccccc23)cc1	.	.	.	.	7.1*	-1.5
COc1ccc(NC(=O)CN2CCC(C(N)=O)(N3CCCCC3)CC2)c(OC)c1	1.6	i	1.7	0.7	2.0	.
CCCCCC(=O)N1C[C@H](n2cc(-c3ccc(F)cc3)nn2)[C@@H](O)C[C@@H]1c1ccc(C)cc1	.	.	.	.	6.8*	-0.9
C/C=C/n1ccnc1CC(O)(c1ccccc1)c1ccc(C)cc1 (stereo not drawn)	.	.	.	.	5.3	.
COc1cccc(OCC(=O)NNC(=O)Cc2cccs2)c1	-2.4	i	1.4	1.2	14.0*	-0.4
CCc1nn(C(C)C(=O)N(C)Cc2ccccc2)c(=O)c2cc3occc3n12 (stereo not drawn)	.	.	.	.	12.3*	-1.1
CC(C)NC(=O)COc1ccccc1C#N	-0.2	i	3.0	1.4	13.9*	-1.6
COc1ccc(Nc2oc(-c3ccc(Cl)cc3)nc2C#N)cc1	1.8	i	0.3	-5.1	-2.8	.
Cc1ccc(C)c(SCC(=O)NC2CCS(=O)(=O)C2)c1 (stereo not drawn)	.	.	.	.	11.9*	-3.7
O=C1C=CC(=Nc2ccc3c(c2)Cc2cc(F)ccc2-3)O1	.	.	.	.	11.7	99.6*
O=C(CSc1nnc(-c2ccccc2)o1)NC1CCS(=O)(=O)C1 (stereo not drawn)	0.2	i	1.4	1.4	3.0	2.6
O=S(=O)(c1ccc(F)cc1)N1CCN(CC(O)COCC2CCCO2)CC1 (stereo not drawn)	.	.	.	.	9.8*	0.3
O=C(CCc1nc(-c2ccc(Cl)cc2)no1)NC1CCCC1	.	.	.	.	-3.8	.
Cc1ccc(-n2cc(C(=O)O)c(=O)cc2C)c(C)c1	-0.5	i	-1.4	-0.8	-1.9	.
O=C(COC(=O)C1CC2C=CC1C2)Nc1ccccc1[N+](=O)[O-] (stereo not drawn)	.	.	.	.	4.5	.
Cc1c(N(C)S(=O)(=O)c2cccc(C(=O)NC(C)C)c2)c(=O)n(-c2ccccc2)n1C	.	.	.	.	-1.8	.
CCOc1ccccc1NC(=O)NNC(=O)c1ccc2ccccc2c1	.	.	.	.	12.9*	2.1
CCOc1ccccc1NC(=O)c1ccc2ccccc2c1	.	.	.	.	0.3	.
Cc1n[nH]c(=S)n1Cc1ccccc1	0.1	i	-0.5	3.9	9.8*	-7.3
CC1CCCCN1S(=O)(=O)c1coc(C(N)=O)c1 (stereo not drawn)	2.5	i	-0.6	-0.6	7.0*	2.9
O=C(NCC1(N2CCCCC2)CCCCC1)c1ccc(S(=O)(=O)N2CCCC2)cc1	0.0	i	0.5	1.5	7.8*	-6.5
C[C@]1(CC/C(=C/CO)CO)[C@H](CO)CC[C@@]23COC(=O)C2=CCC[C@@H]31	.	.	.	.	2.7	.
CCOC(=O)C1=C(COC(=O)c2ccccc2[N+](=O)[O-])NC(=O)NC1C (stereo not drawn)	.	.	.	.	-0.4	.
COC(=O)C1=NNC(C(=O)c2ccco2)C1c1ccccc1 (stereo not drawn)	0.9	i	0.4	-0.3	0.5	.
